What all share (assay): DAPPL (digital affinity profiling via proximity ligation, sequencing); 10 mM Tris-HCl pH 7.5, 50 mM NaCl, 1 mM DTT, 4% glycerol, room temperature, 30 min; GST-TFs on glutathione beads, 16-mer random dsDNA library, 0.1% formaldehyde crosslink after washing; high values mean tight binding
What all share (details): protein: recombinant; tags: N-terminal GST; dsDNA, one strand shown

One assay addresses T1, FLI1 (Homo sapiens, UniProt Q01543 1-452).
T1 sequence: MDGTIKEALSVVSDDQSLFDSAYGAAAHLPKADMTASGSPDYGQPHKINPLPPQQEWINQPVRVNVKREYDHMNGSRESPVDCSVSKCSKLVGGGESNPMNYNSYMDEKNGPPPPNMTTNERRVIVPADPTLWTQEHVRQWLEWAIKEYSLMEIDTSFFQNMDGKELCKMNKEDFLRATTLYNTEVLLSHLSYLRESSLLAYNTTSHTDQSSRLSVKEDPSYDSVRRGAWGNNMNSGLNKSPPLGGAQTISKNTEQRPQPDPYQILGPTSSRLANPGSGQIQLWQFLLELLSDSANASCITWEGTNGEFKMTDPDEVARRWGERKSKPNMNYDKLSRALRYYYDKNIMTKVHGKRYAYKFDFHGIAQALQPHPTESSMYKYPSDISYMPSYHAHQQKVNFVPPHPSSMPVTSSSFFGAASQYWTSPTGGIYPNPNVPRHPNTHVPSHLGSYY
The gist of the method: (§1)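 Each value of binding signal is a hexamer's read frequency for a factor divided by the same hexamer's frequency in the tag-only sample. Barcoded, bead-captured GST fusions of human transcription factors made in yeast were pooled with that sample and incubated with 200 nmole of a random double-stranded 16-mer DNA library in Tris/NaCl/DTT/glycerol buffer at room temperature for 30 min. Washing, 0.1% formaldehyde crosslinking, proximity ligation, PCR and Illumina NextSeq500 sequencing followed.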

In the next assay the target is T2, GABPA (Homo sapiens, UniProt Q06546 1-454).
T2 sequence: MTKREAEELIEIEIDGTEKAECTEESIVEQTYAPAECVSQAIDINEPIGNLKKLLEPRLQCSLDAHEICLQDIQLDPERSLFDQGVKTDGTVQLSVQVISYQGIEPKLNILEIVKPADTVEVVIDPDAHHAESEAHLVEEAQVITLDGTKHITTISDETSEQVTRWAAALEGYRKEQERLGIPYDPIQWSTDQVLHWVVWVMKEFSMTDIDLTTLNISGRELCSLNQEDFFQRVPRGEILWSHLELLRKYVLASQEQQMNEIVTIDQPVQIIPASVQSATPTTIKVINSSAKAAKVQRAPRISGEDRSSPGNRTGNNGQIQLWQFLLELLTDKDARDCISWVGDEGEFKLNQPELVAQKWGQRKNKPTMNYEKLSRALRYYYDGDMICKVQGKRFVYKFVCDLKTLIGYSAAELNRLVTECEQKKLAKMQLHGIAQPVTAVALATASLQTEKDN
The essentials: as §1

In a further assay the target is T3, ERG (Homo sapiens, UniProt P11308 1-479).
T3 sequence: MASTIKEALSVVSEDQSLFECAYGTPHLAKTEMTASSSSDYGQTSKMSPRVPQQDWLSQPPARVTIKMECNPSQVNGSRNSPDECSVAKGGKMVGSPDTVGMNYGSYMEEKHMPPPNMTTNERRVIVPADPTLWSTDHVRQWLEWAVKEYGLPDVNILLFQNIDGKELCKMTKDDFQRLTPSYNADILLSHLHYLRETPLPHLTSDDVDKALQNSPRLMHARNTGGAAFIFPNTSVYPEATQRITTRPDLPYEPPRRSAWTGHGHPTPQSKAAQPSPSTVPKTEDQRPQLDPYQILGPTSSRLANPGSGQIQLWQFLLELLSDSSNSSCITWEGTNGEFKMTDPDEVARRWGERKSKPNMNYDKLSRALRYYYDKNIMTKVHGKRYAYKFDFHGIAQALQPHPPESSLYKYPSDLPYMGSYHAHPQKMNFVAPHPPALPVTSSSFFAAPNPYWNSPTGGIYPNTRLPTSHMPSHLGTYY
The gist of the method: as §1

In another assay the target is ELF1 (Homo sapiens, UniProt P32519 1-619). The gist of the method:
as §1

The target of a further assay is SPI1 (Homo sapiens, UniProt P17947 1-270). The essentials: as §1
The next assay addresses SPIB (Homo sapiens, UniProt Q01892 1-262). The gist of the method: as §1
Another assay deals with ELF4 (Homo sapiens, UniProt Q99607 1-663). The gist of the method: as §1
Chain of ELF4 (Q99607 whole entry): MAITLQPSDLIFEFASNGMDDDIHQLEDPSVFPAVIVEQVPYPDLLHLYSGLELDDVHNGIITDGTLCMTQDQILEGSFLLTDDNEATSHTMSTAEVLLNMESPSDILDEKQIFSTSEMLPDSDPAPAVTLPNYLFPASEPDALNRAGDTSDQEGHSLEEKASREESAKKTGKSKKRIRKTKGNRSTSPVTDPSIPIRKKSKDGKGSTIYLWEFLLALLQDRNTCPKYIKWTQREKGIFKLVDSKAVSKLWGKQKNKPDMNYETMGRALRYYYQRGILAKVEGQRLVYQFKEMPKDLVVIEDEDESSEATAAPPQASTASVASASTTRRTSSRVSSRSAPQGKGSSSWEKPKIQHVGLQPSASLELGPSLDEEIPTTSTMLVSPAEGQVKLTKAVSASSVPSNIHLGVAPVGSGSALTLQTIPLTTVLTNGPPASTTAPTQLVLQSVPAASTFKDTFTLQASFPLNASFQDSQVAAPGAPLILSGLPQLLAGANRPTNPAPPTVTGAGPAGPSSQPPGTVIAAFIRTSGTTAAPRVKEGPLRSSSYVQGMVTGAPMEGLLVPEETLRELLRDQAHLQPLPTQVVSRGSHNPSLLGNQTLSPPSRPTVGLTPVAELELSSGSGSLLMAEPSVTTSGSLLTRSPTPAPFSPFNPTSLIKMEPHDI
The target of a further assay is T4, ELK4 (Homo sapiens, UniProt P28324-2 1-405).
T4 sequence: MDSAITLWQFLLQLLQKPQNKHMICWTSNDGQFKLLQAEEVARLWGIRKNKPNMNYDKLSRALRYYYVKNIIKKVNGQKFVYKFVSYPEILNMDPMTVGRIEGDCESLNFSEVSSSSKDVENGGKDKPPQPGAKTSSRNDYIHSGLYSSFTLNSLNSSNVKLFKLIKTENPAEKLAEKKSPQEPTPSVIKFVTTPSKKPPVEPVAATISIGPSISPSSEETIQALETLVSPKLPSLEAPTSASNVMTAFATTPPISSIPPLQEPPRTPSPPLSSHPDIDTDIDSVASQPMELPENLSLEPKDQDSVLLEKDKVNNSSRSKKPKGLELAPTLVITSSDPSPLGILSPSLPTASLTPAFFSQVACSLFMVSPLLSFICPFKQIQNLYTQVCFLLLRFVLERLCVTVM
The essentials: as §1

Another assay deals with T5, ETV2 (Homo sapiens, UniProt O00321 1-342).
T5 sequence: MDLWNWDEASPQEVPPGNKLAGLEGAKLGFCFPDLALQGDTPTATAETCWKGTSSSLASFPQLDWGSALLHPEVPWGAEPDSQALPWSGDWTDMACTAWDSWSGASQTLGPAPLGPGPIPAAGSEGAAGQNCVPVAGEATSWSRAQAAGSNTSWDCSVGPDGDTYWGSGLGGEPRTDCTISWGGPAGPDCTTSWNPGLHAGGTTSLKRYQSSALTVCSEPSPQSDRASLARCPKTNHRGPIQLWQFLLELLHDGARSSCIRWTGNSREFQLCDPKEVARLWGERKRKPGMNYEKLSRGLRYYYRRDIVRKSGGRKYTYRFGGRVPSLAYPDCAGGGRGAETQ
The gist of the method: as §1

The target of a further assay is T6, ELF3 (Homo sapiens, UniProt P78545 1-371).
T6 sequence: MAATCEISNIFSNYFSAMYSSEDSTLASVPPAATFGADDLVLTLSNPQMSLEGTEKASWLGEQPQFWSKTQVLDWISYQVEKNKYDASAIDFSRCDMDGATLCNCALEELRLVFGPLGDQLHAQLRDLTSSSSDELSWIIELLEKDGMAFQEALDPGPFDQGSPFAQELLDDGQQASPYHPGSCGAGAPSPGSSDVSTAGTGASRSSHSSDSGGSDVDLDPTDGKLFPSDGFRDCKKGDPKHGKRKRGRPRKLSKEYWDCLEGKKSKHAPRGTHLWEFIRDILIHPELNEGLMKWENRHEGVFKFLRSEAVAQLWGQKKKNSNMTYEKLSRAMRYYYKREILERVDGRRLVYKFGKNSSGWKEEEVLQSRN
The essentials:
as §1

Another assay deals with ETV1 (Homo sapiens, UniProt P50549 1-477). The gist of the method:
as §1

The target of another assay is T7, ERF (Homo sapiens, UniProt P50548 1-548).
T7 sequence: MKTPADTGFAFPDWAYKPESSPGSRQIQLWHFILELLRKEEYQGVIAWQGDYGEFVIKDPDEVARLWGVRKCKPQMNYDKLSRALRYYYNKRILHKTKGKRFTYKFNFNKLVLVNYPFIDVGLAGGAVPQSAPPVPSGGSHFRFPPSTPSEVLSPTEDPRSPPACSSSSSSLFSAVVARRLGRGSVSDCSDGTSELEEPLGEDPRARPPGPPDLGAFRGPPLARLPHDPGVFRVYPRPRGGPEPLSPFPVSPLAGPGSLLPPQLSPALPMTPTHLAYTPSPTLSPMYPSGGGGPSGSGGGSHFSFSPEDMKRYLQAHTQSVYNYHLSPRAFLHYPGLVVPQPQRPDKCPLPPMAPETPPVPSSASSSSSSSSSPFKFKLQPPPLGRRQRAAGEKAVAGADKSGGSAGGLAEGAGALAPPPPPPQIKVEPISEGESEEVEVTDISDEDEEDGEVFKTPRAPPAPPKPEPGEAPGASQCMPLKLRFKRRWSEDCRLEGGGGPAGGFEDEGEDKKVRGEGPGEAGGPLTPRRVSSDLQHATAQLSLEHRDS
The essentials:
as §1

A further assay addresses T8, ETV3L (Homo sapiens, UniProt Q6ZN32 1-361).
T8 sequence: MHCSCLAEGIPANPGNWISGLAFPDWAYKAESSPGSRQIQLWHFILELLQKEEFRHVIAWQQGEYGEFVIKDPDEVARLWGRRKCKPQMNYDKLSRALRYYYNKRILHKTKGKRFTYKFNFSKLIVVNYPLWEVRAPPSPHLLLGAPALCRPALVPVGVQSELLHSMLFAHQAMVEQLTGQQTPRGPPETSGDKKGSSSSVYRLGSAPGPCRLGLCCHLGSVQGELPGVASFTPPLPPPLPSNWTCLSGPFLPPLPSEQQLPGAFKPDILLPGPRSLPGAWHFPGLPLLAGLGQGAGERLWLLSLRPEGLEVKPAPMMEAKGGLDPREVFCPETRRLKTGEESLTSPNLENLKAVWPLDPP
The gist of the method:
as §1

A further assay addresses T9, ETS2 (Homo sapiens, UniProt P15036 1-469).
T9 sequence: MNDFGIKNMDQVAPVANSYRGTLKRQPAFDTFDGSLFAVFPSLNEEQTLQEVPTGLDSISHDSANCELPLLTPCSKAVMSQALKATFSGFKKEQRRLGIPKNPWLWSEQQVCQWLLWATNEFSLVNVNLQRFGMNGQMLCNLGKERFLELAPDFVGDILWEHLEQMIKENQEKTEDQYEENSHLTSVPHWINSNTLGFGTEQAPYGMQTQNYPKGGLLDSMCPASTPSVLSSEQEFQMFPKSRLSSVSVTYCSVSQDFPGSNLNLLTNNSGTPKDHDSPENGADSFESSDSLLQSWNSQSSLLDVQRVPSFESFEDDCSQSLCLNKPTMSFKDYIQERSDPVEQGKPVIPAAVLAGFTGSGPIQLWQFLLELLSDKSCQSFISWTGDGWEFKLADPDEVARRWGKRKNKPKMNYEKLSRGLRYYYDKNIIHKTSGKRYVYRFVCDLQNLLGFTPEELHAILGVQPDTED
The essentials: as §1

The next assay concerns the target T10, ELF5 (Homo sapiens, UniProt Q9UKW6-2 1-255).
T10 sequence: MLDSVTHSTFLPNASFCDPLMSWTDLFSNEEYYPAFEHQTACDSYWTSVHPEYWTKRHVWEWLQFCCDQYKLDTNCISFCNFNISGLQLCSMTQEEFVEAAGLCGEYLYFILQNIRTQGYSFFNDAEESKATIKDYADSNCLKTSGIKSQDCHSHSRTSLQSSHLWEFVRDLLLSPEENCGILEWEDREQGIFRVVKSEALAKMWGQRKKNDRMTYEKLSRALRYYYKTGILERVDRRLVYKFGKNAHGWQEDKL
The essentials: as §1

A further assay deals with T11, ETV3 (Homo sapiens, UniProt P41162-2 1-143).
T11 sequence: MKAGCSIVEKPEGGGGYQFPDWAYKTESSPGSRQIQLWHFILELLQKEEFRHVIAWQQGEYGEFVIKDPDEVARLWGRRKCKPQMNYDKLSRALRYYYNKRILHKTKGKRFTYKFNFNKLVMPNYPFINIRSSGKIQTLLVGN
The essentials:
as §1

The next assay deals with ETV6 (Homo sapiens, UniProt P41212 1-452). The gist of the method: as §1
Chain of ETV6 (P41212 whole entry): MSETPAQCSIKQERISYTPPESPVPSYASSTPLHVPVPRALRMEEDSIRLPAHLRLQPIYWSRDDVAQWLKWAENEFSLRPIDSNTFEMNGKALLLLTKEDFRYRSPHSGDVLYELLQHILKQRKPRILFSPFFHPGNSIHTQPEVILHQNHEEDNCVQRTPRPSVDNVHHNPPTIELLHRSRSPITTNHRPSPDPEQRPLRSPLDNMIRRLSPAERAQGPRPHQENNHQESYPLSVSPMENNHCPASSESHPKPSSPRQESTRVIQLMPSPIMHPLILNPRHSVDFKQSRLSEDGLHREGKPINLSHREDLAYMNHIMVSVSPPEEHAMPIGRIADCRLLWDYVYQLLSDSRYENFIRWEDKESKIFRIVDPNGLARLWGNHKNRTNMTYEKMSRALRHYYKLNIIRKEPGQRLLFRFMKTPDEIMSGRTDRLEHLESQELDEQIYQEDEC

For one sequence, binding signal results are on record in publication PMC7862700, “An all-to-all approach to the identification of sequence-specific readers for epigenetic DNA modifications on cytosine”.

Chain of SPIB (Q01892 whole entry): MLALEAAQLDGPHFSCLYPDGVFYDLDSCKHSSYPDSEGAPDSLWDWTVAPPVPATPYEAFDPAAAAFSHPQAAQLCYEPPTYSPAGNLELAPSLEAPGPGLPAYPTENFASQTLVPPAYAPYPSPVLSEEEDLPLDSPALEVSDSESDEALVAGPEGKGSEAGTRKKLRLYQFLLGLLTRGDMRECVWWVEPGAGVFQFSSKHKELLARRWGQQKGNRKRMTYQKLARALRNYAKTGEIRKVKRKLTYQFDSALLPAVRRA
Chain of ELF1 (P32519 whole entry): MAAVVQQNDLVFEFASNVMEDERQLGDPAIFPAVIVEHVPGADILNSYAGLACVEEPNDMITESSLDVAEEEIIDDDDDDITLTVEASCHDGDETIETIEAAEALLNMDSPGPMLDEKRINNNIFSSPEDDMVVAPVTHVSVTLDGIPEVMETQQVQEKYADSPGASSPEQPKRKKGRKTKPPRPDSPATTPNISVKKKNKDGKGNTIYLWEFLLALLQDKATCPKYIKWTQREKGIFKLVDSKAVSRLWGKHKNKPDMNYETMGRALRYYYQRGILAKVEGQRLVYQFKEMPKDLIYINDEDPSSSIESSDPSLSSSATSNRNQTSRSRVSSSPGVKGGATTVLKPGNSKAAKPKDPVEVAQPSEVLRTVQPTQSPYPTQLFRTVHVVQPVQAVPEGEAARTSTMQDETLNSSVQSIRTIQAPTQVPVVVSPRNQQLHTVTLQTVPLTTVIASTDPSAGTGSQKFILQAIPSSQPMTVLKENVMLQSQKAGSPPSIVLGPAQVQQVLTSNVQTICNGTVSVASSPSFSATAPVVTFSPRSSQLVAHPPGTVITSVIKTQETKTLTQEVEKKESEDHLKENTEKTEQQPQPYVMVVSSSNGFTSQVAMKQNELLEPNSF
Chain of ETV1 (P50549 whole entry): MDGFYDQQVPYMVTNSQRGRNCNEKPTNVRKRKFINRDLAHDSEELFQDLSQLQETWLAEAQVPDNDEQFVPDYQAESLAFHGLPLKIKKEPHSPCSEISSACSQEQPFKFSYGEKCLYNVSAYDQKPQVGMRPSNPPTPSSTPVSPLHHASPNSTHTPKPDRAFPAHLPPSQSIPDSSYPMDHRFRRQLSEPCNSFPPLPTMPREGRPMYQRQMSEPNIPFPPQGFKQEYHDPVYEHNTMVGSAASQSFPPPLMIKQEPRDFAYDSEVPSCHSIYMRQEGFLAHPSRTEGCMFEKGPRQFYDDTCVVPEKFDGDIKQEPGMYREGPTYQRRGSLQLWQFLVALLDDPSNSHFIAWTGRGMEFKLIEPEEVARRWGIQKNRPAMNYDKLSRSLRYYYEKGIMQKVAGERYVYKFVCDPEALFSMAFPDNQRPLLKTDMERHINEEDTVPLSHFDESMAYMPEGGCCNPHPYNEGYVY

Regarding TGTCAA, the binding signal was 1.02 fold enrichment (6-mer frequency, TF over GST control) with FLI1; 1.01 fold enrichment (6-mer frequency, TF over GST control) in the assay with GABPA; 1.05 fold enrichment (6-mer frequency, TF over GST control) with ERG; 1.05 fold enrichment (6-mer frequency, TF over GST control) with ELF1; 1 fold enrichment (6-mer frequency, TF over GST control) in the assay with SPI1; 1.02 fold enrichment (6-mer frequency, TF over GST control) with SPIB. Further, the binding signal with ELF4 was 1.08 fold enrichment (6-mer frequency, TF over GST control); with ELK4, 1.11 fold enrichment (6-mer frequency, TF over GST control); with ETV2, 1 fold enrichment (6-mer frequency, TF over GST control); with ELF3 it was 1.15 fold enrichment (6-mer frequency, TF over GST control); with ETV1, 1.06 fold enrichment (6-mer frequency, TF over GST control); with ERF, 1.07 fold enrichment (6-mer frequency, TF over GST control). In addition, the binding signal was 1.07 fold enrichment (6-mer frequency, TF over GST control) in the assay with ETV3L; 1.03 fold enrichment (6-mer frequency, TF over GST control) with ETS2; 1.01 fold enrichment (6-mer frequency, TF over GST control) in the assay with ELF5; 1.08 fold enrichment (6-mer frequency, TF over GST control) with ETV3; 1.04 fold enrichment (6-mer frequency, TF over GST control) in the assay with ETV6.
